Data taken from PubChem BioAssay AID1347417 (National Center for Advancing Translational Sciences (NCATS), 2020).
The whole screen tested about 120,000 compounds, of which about 5,300 (4.4%) were called active. About 22% were inconclusive and are not listed. The sample holds actives, similar compounds and a random draw of the others, so the mix is not that of the screen. Unmarked numbers belong to inactive results. Calls follow the shape of the dose curve; as a rule, active = well fitted inhibition curve with a large enough effect; inconclusive = small, poorly fitted or top-dose-only effect; inactive = no such curve, though single readings can be large or run the other way.

Experiment: qHTS Primary assay for Inhibitors of Plasmodium falciparum Dd2 growth in vitro; also: nearly all actives have a fitted effect of over 65% in size;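 as to activity, negative = inhibition: plate controls were DMSO vehicle for no effect and reference drug for full effect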
Conditions: P. falciparum Dd2 growth, SYBR Green, 72 h; series mostly up to 28.9 µM; activity, negative = inhibition: at the top concentration
Procedure, shortened: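 Readout: SYBR Green fluorescence, 485 nm excitation, 535 nm emission, after ~16 h lysis at 37C. Before that, Dd2-infected red cells (2.5% hematocrit) grew 72 h with compound, 29 uM top final concentration.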
Potency is read from the fitted curve at half-maximal effect.

Structure (SMILES)	outcome	activity, negative = inhibition	Potency
Cc1cccc(-c2cccc(CN)c2)c1			11.2 µM (active)
COc1ccccc1N1CCN(C(=O)c2ccccc2-c2ncc[nH]2)CC1=O		5.23%	
COc1cccc(CN2CCN(Cc3ncccc3C)CC2)c1O		-14%	
O=C(Cc1cccc(F)c1)NC1CCN(c2cc(C(F)(F)F)ncn2)CC1		-19.3%	
O=c1[nH]c(C2CCCN(Cc3ccccn3)C2)nn1-c1ccc(Cl)cc1 (stereo unspecified)			1.41 µM (active)
CC1(C)[C@H](Cc2cc(-c3ccccc3)on2)C[C@@H]1NCC1CC1			12.6 µM (active)
COc1ccccc1OC1(C(=O)O)CCN(C(=O)CC2CC2)CC1		-8.58%	
Cc1ccc(Cl)cc1N1CCN(C(=O)c2cccn3c(=O)c4cc(Cl)ccc4nc23)CC1		8.94%	
COc1ccc(-n2nc(C)c([C@@H]3C=C[C@@H](NC(=O)Nc4ccccc4)C3)c2C)cc1			10 µM (active)
COc1ccc(O[C@H]2COCCN(Cc3nccn3C)C2)cc1	inactive [at 44.1 µM]		
Cc1c[nH]c(CN2CCCC(CCc3ccc(F)cc3F)C2)c(C)c1=O (stereo unspecified)			10 µM (active)
CCC(C)NC(=O)Cc1csc2nc(C)c(-c3cc(C)n(-c4ccc(C(C)C)cc4)n3)c(=O)n12 (stereo unspecified)		-19%	
CC(=O)N(C1CC1)C1CCOC2(CCN(C(=O)C3(c4ccccc4)CC3)CC2)C1 (stereo unspecified)	inactive; activator; fitted 4.4668 uM		
COc1ccc(-n2c(=O)c3ccccc3n(Cc3ccccc3Cl)c2=O)cc1	inactive		
NS(=O)(=O)c1ccc2nc(NC(=O)COc3ccccc3)sc2c1		7.06%	
Cn1cc(CNC(=O)C[C@@H]2C[C@H]3O[C@H](CNC4Cc5ccccc5C4)[C@@H](O)[C@H]3O2)cn1		20.1% [at 44.1 µM]	
Cc1c(Cl)cccc1NC(=O)C1CCCN(c2ncnc3onc(C)c23)C1 (stereo unspecified)		-4.54%	
Cc1cnc(C(=O)N(C)C2CCc3nnc(C)n3CC2)cn1 (stereo unspecified)		25.9%	
O=[S+]([O-])(Nc1cccnc1)c1ccc2c(c1)OCCN(Cc1ccc(F)cc1)C2	inactive [at 44.1 µM]		
COc1ccccc1CNC(=O)c1ccc(-n2c(C)cc3c2CCCC3)cc1			11.2 µM (active)
Cc1ccccc1Nc1nn2c(=O)c3ccc(C(=O)NCCc4ccc(Cl)cc4)cc3nc2s1			3.16 µM (active)
Cc1nc(-c2c3n(c(=O)n(Cc4ccc(Br)cc4)c2=O)CCCCC3)no1		-2.97%	
O=C(c1cccc(OC2CN(Cc3nccs3)C2)c1)N1CCOCC1			2.51 µM (active)

Structure (SMILES)	outcome	activity, negative = inhibition	Potency
CCc1cccc(NC(=O)CN2C(=O)NC(c3ccc(Cl)cc3)C3=C2COC3=O)c1 (stereo unspecified)		-19.7%	
CCc1ccc(NC(=O)c2cc(S(=O)(=O)NC3CCCCCC3)ccc2F)cc1			7.94 µM (active)
COCCOc1ccnc(-c2noc([C@@H]3CCCN3Cc3ccc(Cl)cc3)n2)c1			3.98 µM (active)
OCc1ccc(-c2cc(-c3cccnc3)c3cncn3c2)cc1		-25% [at 44.1 µM]	
CCC(CC)NC(=O)C1Cn2cccc2C(=O)N1 (stereo unspecified)		28.6%	
O=c1n(CC2CC2)nc2n1CCC(NS(=O)(=O)Cc1ccccc1)CC2 (stereo unspecified)		5.73%	
COc1ccc(CNC(=O)c2ccc3c(c2)N(C)C2CCCCN2C3=O)c(OC)c1 (stereo unspecified)			inactive
COc1ccc(Nc2ccc3c(n2)CN(Cc2ccccc2C)C(=O)CO3)cn1		-2.87% [at 44.1 µM]	
Cc1nn(CCC#N)c(C)c1[C@@H]1C=C[C@@H](NS(=O)(=O)c2ccccc2)C1	inactive [at 44.1 µM]		
Cc1ccc(NC(=O)c2cc3n(n2)CC(c2ccc4c(c2)OCO4)OC3)cc1C (stereo unspecified)		-22.5%	
COc1ccc(-c2nccc3c(=O)cc(N(C)c4ccccc4)oc23)cn1	inactive [at 44.1 µM]		
COc1ccc(OCc2nc(C)c(CCO)c(=O)n2CC(=O)Nc2ccccc2C)cc1		0.0593%	
CC(C)c1ccc(NC(=O)c2cc(S(=O)(=O)N3CCc4ccccc4C3)ccc2F)cc1		29.4%	
Cc1nn(CC(=O)O)c(=O)c2nc(C(C)C)sc12		37%	
Nc1nc2c(s1)C(c1ccccc1)CC(=O)N2 (stereo unspecified)		-11.5%	
COc1ccc(NC(=O)C2CN(S(=O)(=O)c3cccnc3)CC23CCCCC3)cc1F (stereo unspecified)		-14.2%	
O=C(c1ccc(C(F)(F)F)cc1)N1CCc2nc(C3CC3)nc(-c3ccc(Cl)cc3)c2C1		-11.2%	
Cc1ccc(-c2nnc(C3CN(C(=O)c4cc(C)cc(C)c4)CC34CCOCC4)o2)cc1 (stereo unspecified)		-5.46%	
CCC(CC)C(=O)N[C@H]1C[C@@H](Cc2cc(COc3ccccc3)on2)C1(C)C	inactive		
Cc1nn(Cc2ccccc2)c(C)c1[C@@H]1C=C[C@@H](NC(=O)NC(C)C)C1		-18.8% [at 44.1 µM]	
CCn1cnnc1CC1CCN(C(=O)C2CCN(Cc3nc(-c4cccc(C)c4)oc3C)CC2)CC1			3.16 µM (active)
CC1=C[C@@H](CN2CCN(CCO)CC2)[C@H](C(C)C)C[C@H]1Cc1nnc(-c2ccc(C)cc2)o1		-0.227%	
CCc1ccc(C(=O)N2CCC(c3n[nH]c(=O)n3Cc3ccc(OC)cc3)CC2)cc1		-0.555%	

Structure (SMILES)	outcome	activity, negative = inhibition	Potency
CS(=O)(=O)N1CCC(OC2CCN(C(=O)c3cccc(Cl)c3)CC2)CC1		22.5%	
COc1ccc(-c2nc(C(C)C)nc3c2CCN(C(=O)Cc2ccccn2)CC3)cc1		-16.1%	
O=C(c1cccc(Cl)c1)N1CCc2nc(C3CC3)nc(-c3ccc(Cl)cc3)c2C1		-12.8%	
COc1cccc([S+](=O)([O-])N2CCCC3(CC(c4cccc(C(F)(F)F)c4)=NO3)C2)c1 (stereo unspecified)		1.81%	
CCn1c(C2CCCN(C(=O)NCC(C)C)C2)nn(C)c1=O (stereo unspecified)		11.7%	
CC1=C[C@@H](CNC(=O)NC(C)C)[C@H](C(C)C)C[C@H]1Cc1nnc(-c2ccncc2)o1		-13.7% [at 44.1 µM]	
COc1ccc(NC(=O)Cn2c(=O)n(Cc3ccc(C(=O)NCc4ccccc4Cl)cc3)c(=O)c3ccccc32)cc1			10 µM (active)
O=C(Cc1ccc(Oc2ccccc2)cc1)N1CC(COc2ccccc2)C2(C1)CN(C(=O)c1cn[nH]c1)C2 (stereo unspecified)		-2.51%	
COc1ccc(S(=O)(=O)c2c(Nc3ccc(C)cc3)sc(C(=O)c3ccc(C)cc3)c2N)cc1			10 µM (active)
O=C(NC[C@H]1OC[C@@H](NC2CCOCC2)[C@@H]1O)C1CCCC1	inactive [at 44.1 µM]		
O=C(NC1CC(=O)N(Cc2ccccc2C(F)(F)F)C1)c1ccc[n+]([O-])c1 (stereo unspecified)		7.21%	
CN(C)S(=O)(=O)N1CCC(Oc2ccc(C(=O)NC3(C)CC3)cc2)CC1	inactive		
Cc1nn(-c2ccccc2)c(C)c1CN1CCCC12Cc1ccccc1CNC2=O (stereo unspecified)			2.24 µM (active)
CCc1cccc(NC(=O)c2cnc(N3CCOCC3)c3ccccc23)c1		-1.56%	
O=C([C@@H]1CCCN1C1CCNCC1)N1CCN(Cc2cccnc2)CC1		-4.31%	
Cc1ccc2c(c1)N1C(=O)OC[C@@H]1CCN(C(=O)c1ccno1)C2	inactive		
Cc1ccc(NC(=O)N2CC[C@H]3C(=O)NCCCCCN(Cc4cccnc4)[C@@H]3C2)cc1C			8.91 µM (active)
COc1ccc2cc(C(=O)N3C[C@@H](Oc4ccccc4)C[C@H]3C(=O)N3CCOCC3)[nH]c2c1		-1.38%	
Cn1cc(CNC(=O)C[C@@H]2C[C@H]3O[C@H](CNC(=O)Nc4cccs4)[C@@H](O)[C@H]3O2)cn1		13.5%	
Cc1nc(N(C)C)ncc1C(=O)N[C@@H]1CCOC[C@H]1Oc1ccccn1		-2.13%	
C=CCNC(=O)N1CCC(C2CCN(Cc3cccc(F)c3F)CC2)C1 (stereo unspecified)		-5.92%	
O=C(NC1CCN(c2cc(-c3ccc(Cl)cc3)[nH]n2)CC1)c1ccccc1F		-19.1%	
CC(C)CCN1CCC(N2CCN(C(=O)C3CCC3)CC2)C1=O (stereo unspecified)		-6.67%	

Structure (SMILES)	outcome	activity, negative = inhibition	Potency
Cc1c(C(=O)N(C)C)sc2c1c(=O)n(-c1ccc(F)cc1)c(=O)n2CC(=O)N(C)c1ccccc1		62.2%	
C=CCNC(=O)C1N(C(C)C)C(=O)C12CCCCC2 (stereo unspecified)		-0.782%	
Cn1ccnc1CNC(=O)C[C@@H]1C[C@H]2O[C@H](CNC(=O)NCc3ccccc3)[C@@H](O)[C@H]2O1		28.4%	
CN(Cc1ccc2c(c1)OCO2)C(=O)C1(C)CCOCC1		-15.2% [at 44.1 µM]	
CN(C)C(=O)c1cccnc1N1CC2CC(C1)[C@H]1CCCC(=O)N1C2 (stereo partly specified)		-8.74%	
CCOc1ccc(CNC(=O)c2ccc3nc(CC)c(CC)nc3c2)cc1OC		16.7%	
Cc1cc2nc3n(c(=O)c2n1CC(=O)NCc1ccc(F)cc1)CCCCC3	inactive		
COCCOCC(=O)N1CCC2(CC1)NCCc1c2[nH]c2ccccc12		-26.8%	
Cc1nn2c(c1-c1ccnn1C(C)C)N(CC1CCOCC1)CCC2	inactive		
COc1ccc(-c2noc([C@@H]3CCCN3C(=O)CCc3ccccc3)n2)cc1	inactive		
CCN1CCc2nc3sc(C(=O)Nc4ccccc4OC(F)(F)F)c(N)c3cc2C1			10 µM (active)
O=Cc1cccc(N2CCN(C(=O)N3CCCC3)CC2=O)c1		-15.5%	
Cc1nc(-c2ccc(Cl)cc2)n(Cc2cc(F)cc(F)c2)c(=O)c1CCO		-10.6%	
COCCN1C(=O)CC[C@]2(C(=O)NCc3cccs3)CCCC[C@@H]12	inactive		
COc1ccc(Nc2nc(-c3cccc(OC)c3OC)no2)cc1		-26.2%	
COc1ccc(Nc2ncc(C(=O)Nc3cc(C)ccc3OC)c3ccccc23)cc1		-11.9%	
CCOc1ccc(C(=O)/C=C/c2cn(CC(O)CN3CCCCCC3)c3ccccc23)cc1 (stereo unspecified)			12.6 µM (active)
CC(C)(C)C(=O)N1CCC(c2nn(-c3ccc(F)cc3)c(=O)[nH]2)CC1	inactive [at 44.1 µM]		
COc1cccc(CN2CCc3c(cc(C(=O)NCCN4CCCCC4)n3C)C2)c1			3.98 µM (active)
O=C(NCc1cccnc1)c1nc(-c2ccc(Cl)nc2)c2cnccn12	inactive		
CC1CCN(C(=O)C[C@@H]2c3nc(NC(=O)c4ccnc(Cl)c4)sc3C[C@@H]3[C@](C)(CO)[C@H](O)CC[C@]32C)CC1			6.31 µM (active)
COC(=O)C1=CN(CC(=O)Nc2ccc(F)cc2F)S(=O)(=O)N=C1C		38.3%	
